Each structure is given as a SMILES string. Hit rate of the full screen: of about 320,000 compounds, about 2,100 (0.66%) were called active. Not shown: some 53% with an inconclusive outcome. Calls follow the shape of the dose curve; as a rule, active = well fitted inhibition curve with a large enough effect in the signal ratio, with a control signal flat (not every such curve was filed as active); inconclusive = small, poorly fitted or top-dose-only effect, or effect the other way, or a change in a side signal; inactive = flat fitted curve, though single readings scatter; the % refers to the signal ratio. Only a selection was taken, and actives are over-represented in it overall.
Potency is read from the fitted curve at half-maximal effect.

The experiment in a line: qHTS Assay for Lipid Storage Modulators in Drosophila S3 Cells.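 As to cell number change: cells counted by Cell Tracker Red CMTPX staining in the red channel.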 As to lipid storage change, negative = inhibition: % is scaled to controls: 0 for no effect and ±100 for the full control effect. To be noted: BODIPY lipid droplet fluorescence, 18-24 h, cells fed with added oleic acid; cell number change: measured here: cell count max response; series mostly up to 46.1 µM; lipid storage change, negative = inhibition: at the top concentration. The method, boiled down: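 Drosophila S3 cells loaded with oleic acid (400 uM, as added) and compounds at several concentrations; lipid droplets imaged by 488-nm laser-scanning cytometry, 500–530 nm intensity and object ratio to cell channel. Percent activity normalized to 20 uM Triacsin C.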
Regarding `CCN1C(=O)[C@H]2[C@@H](c3ccc(-c4ccccc4)cc3)N[C@@](CC(C)C)(C(=O)OC)[C@H]2C1=O`, the result was inactive and the cell number change is 7.59%.

Turning to `Cc1cc2occ(CC(=O)NCc3cccs3)c2cc1C(C)C`, the Potency was 1.46 µM (active) and the cell number change came out at -2.8%.

With `Cc1cc(=O)oc2cc(OC(C)C(=O)Nc3ccc(N4CCOCC4)cc3)ccc12` (stereo not given), the “lipid storage change, negative = inhibition” value was 20.2% (inactive).

As for `O=C(O)COc1c(-c2ccc(Cl)cc2)oc2ccccc2c1=O`, the compound was classed as inactive and the cell number change was 7.07%.

On to `Cc1ccc(OCC(=O)N2CCCC(CO)(CCOc3ccccc3)C2)cc1` (stereo not given), for which the Potency was 14.6 µM (active) and the cell number change stood at 13.9%.

Turning to `CCCn1cc(S(=O)(=O)c2ccc(OC)cc2)c(=O)c2cc(OCC)ccc21`, the “lipid storage change, negative = inhibition” value was -20.7% (inactive).

With `CCCS(=O)(=O)N1CCN(CCCc2ccccc2)CC1`, the “lipid storage change, negative = inhibition” value was 9.48% (inactive) and the cell number change stood at 6.21%.

On to `Cc1nn(Cc2ccc(C(=O)n3cccn3)o2)c(C)c1Br`, for which the “lipid storage change, negative = inhibition” value is 0.611% (inactive) and the cell number change was -2.33%.

In the case of `O=C1CCCN1CCCNC(=S)Nc1ccccc1`, the “lipid storage change, negative = inhibition” value is 15.3% (inactive) and the cell number change was -7.97%.

With `CN1CCN(NC(=O)c2cc(S(=O)(=O)Nc3ccc(Cl)cc3)ccc2Cl)CC1`, the “lipid storage change, negative = inhibition” value was 19% (inactive) and the cell number change was 18.2%.

Consider `COc1ccc(NC(=O)C2C3C=CC4(O3)C2C(=O)N(CCN2CCCCC2)C4C(=O)NC2CCCC(C)C2C)cc1` (stereo not given), for which the Potency is 0.92 µM (active) and the cell number change amounted to 27%.

Regarding `COc1cccc(C(=O)NCCS(=O)(=O)NCCc2ccc(OC)c(OC)c2)c1`, the compound was called inactive.

On to `Cc1oc2c(c1C(=O)NC(Cc1c[nH]c3ccccc13)C(=O)O)CCCC2` (stereo not given), for which the “lipid storage change, negative = inhibition” value is 6.04% (inactive) and the cell number change is 18%.

Consider `COc1cccc(-c2nc3c(c(SCC(=O)N4CCOCC4)n2)Cc2c(CO)cnc(C)c2O3)c1`, for which the Potency was 0.651 µM (active).

With `N#Cc1ccc(OCC(=O)N/N=C/C2CC=CCC2)cc1` (stereo not given), the call was inactive and the cell number change was 18.8%.

For `Cc1nc2ccccc2n1CCOc1ccc(F)cc1`, the “lipid storage change, negative = inhibition” value was 9.98% (inactive) and the cell number change is -21.4%.

For the compound `COc1ccc(N=Nc2ccc3ccccc3c2)c(O)c1`, the Potency is 4.11 µM (active) and the cell number change was -14.1%.

Regarding `O=C(COc1ccccc1)NCc1ccccc1`, the compound was called inactive.

For the compound `CN1CCN(C(=O)CCn2c(=O)c3cccn3c3cccnc32)CC1`, the “lipid storage change, negative = inhibition” value is -18.5% (inactive) and the cell number change came out at 17.7%.

Turning to `CC(C)N(C(=O)Cn1c(=O)oc2ccccc21)c1ccccc1`, the “lipid storage change, negative = inhibition” value is -14.7% (inactive) and the cell number change was determined as 12.3%.

Consider `CCCCCn1c(=O)[nH]c2cc(C(=O)N3CCN(C(=O)OCC)CC3)ccc2c1=O`, for which the Potency is 3.66 µM (active).

Regarding `CN1/C(=C\C=N\NC(=O)c2ccc(O)cc2)C(C)(C)c2ccccc21`, the Potency is 2.31 µM (active) and the cell number change was found to be -19.2%.

Turning to `COc1ccc(-n2c(=O)c3ccccc3n(CC(=O)NC3CCCCC3)c2=O)c(OC)c1`, the “lipid storage change, negative = inhibition” value was 21.5% (inactive).

On to `COc1ccc(N(C)S(=O)(=O)c2cccc(C(=O)NCC(c3ccco3)N3CCCC3)c2)cc1` (stereo not given), for which the “lipid storage change, negative = inhibition” value was 13.3% (inactive) and the cell number change stood at 8.75%.

Take `Cc1cc(C)c(CN2CCC(N3CCC(C(=O)NCC4CCCO4)CC3)CC2)cc1C` (stereo not given): the compound was classed as inactive.

For `CC(=O)Nc1ccc(OCC(O)Cn2c3ccccc3c3ccccc32)c(C)c1` (stereo not given), the “lipid storage change, negative = inhibition” value is -3.13% (inactive) and the cell number change is -16.4%.

For `CC1(c2ccc(OCC#N)cc2)C=C(c2ccc(OCC#N)cc2)n2nc(C(F)(F)F)nc2N1` (stereo not given), the “lipid storage change, negative = inhibition” value is -10.8% (inactive) and the cell number change is -2.27%.

Take `CC(=O)c1ccc(NC(=O)/C(=C\c2cccs2)NC(=O)c2ccco2)cc1`: the “lipid storage change, negative = inhibition” value is -8.78% (inactive) and the cell number change amounted to 17%.

As to `Clc1ccc(OCc2nnc3n2CCCCC3)c(Cl)c1`, the “lipid storage change, negative = inhibition” value was 4.84% (inactive).

Consider `Cc1ccc2nc(-c3ccccc3)c(-c3ccccc3)nc2c1`, for which the “lipid storage change, negative = inhibition” value was 21.7% (inactive) and the cell number change was found to be 8.82%.

Consider `COc1cc(/C=C2\C(=N)N3N=CSC3=NC2=O)ccc1OS(=O)(=O)c1ccccc1[N+](=O)[O-]`, for which the “lipid storage change, negative = inhibition” value is -23.3% (inactive) and the cell number change was -11.4%.

As to `CCOc1cc(/C=C/C(=O)O)ccc1OCc1ccccc1`, the “lipid storage change, negative = inhibition” value is 1.96% (inactive) and the cell number change amounted to 8.37%.

Regarding `Cc1c(NC(=O)CSc2nnc(C(C)Oc3ccc(Cl)cc3)n2-c2ccccc2)c(=O)n(-c2ccccc2)n1C` (stereo not given), the “lipid storage change, negative = inhibition” value is 6.38% (inactive) and the cell number change came to 8.96%.

For `COc1ccc(N2CCN(C(=O)COC(=O)/C=C/c3ccc(OC(F)F)cc3)CC2)cc1`, the “lipid storage change, negative = inhibition” value is 12.6% (inactive).

Take `COc1ccc(S(=O)(=O)N2CCN(CC(=O)NCCc3cccs3)CC2)cc1`: the “lipid storage change, negative = inhibition” value was 1.97% (inactive) and the cell number change was -24.5%.

For `O=C1ON=C(c2ccccc2)/C1=C/c1cccnc1`, the “lipid storage change, negative = inhibition” value was -24.6% (inactive) and the cell number change was 4.4%.

Regarding `N#Cc1ccccc1S(=O)(=O)N1CCN(C(=O)CN2CCCSc3ccccc32)CC1`, the Potency was 2.06 µM (active) and the cell number change stood at -12.9%.

With `CCOC(=O)N1CCN(c2c(N3CCN(c4ccc(OC)cc4)CC3)c(=O)c2=O)CC1`, the “lipid storage change, negative = inhibition” value was 2.64% (inactive) and the cell number change was 5.73%.

For the compound `O=C(NCCCNC(=O)c1ccccc1Br)c1ccccc1Br`, the “lipid storage change, negative = inhibition” value is -4.06% (inactive) and the cell number change was determined as -12.7%.

For the compound `CCN(c1ccccc1)S(=O)(=O)c1ccc(OC)c(NC(=O)CN2C(=O)NC(C)(C)C2=O)c1`, the “lipid storage change, negative = inhibition” value was 9.62% (inactive) and the cell number change is -3.73%.

In the case of `CC(=O)Nc1ccc(S(=O)(=O)N2CCCN(S(=O)(=O)c3ccc(C)cc3)CC2)cc1`, the “lipid storage change, negative = inhibition” value is -13.6% (inactive) and the cell number change is -14.2%.

With `CCCN(C(=O)c1c(-c2ccccc2)noc1C)c1c(N)n(Cc2ccccc2)c(=O)[nH]c1=O`, the Potency is 1.84 µM (active) and the cell number change is 9.83%.

On to `C/C(=N\NC(=O)NC1CCCCC1)c1ccc(Cl)s1`, for which the “lipid storage change, negative = inhibition” value is 8.08% (inactive) and the cell number change was -11.8%.

`c1ccc2c(c1)nnn2CNc1nccs1`: the “lipid storage change, negative = inhibition” value was 11.7% (inactive) and the cell number change amounted to -2.46%.

On to `CCCCC(=O)Nc1cccc(-c2nc3ncccc3o2)c1`, for which the “lipid storage change, negative = inhibition” value is 18.9% (inactive) and the cell number change was 0.0678%.

The record behind these values is PubChem BioAssay AID2685 (National Center for Advancing Translational Sciences (NCATS), 2010).
